The campaign covered roughly 76,000 compounds. About 1,200 (1.6%) were called active. Entries that show only a call come without a potency. Inconclusive results (about 4%) are left out. The call rests on the fitted dose curve. This excerpt belongs to a sample that is enriched for actives.
Potency means the concentration at half of the fitted maximal effect.

The target of the assay is Atrial natriuretic peptide receptor 1 (Homo sapiens) (UniProt P16066). The assay can be described thus: Natriuretic polypeptide receptor (hNpr1) antagonism - Primary qHTS. Further: nearly all actives have a fitted effect of over 60% in size. The note with it: HEK293 hNpr1 GloSensor cGMP, ANP-stimulated luminescence; series mostly up to 46.3 µM. The essentials: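 HEK293 cells stably expressing human Npr1 and cGMP GloSensor pGS-40F, loaded 2 h with 2% GloSensor reagent, given compound 30 min at room temperature. Luminescence read before and 20 min after 0.1 nM hNppA.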
Chain of Atrial natriuretic peptide receptor 1 (Homo sapiens) (P16066 whole entry, looked up): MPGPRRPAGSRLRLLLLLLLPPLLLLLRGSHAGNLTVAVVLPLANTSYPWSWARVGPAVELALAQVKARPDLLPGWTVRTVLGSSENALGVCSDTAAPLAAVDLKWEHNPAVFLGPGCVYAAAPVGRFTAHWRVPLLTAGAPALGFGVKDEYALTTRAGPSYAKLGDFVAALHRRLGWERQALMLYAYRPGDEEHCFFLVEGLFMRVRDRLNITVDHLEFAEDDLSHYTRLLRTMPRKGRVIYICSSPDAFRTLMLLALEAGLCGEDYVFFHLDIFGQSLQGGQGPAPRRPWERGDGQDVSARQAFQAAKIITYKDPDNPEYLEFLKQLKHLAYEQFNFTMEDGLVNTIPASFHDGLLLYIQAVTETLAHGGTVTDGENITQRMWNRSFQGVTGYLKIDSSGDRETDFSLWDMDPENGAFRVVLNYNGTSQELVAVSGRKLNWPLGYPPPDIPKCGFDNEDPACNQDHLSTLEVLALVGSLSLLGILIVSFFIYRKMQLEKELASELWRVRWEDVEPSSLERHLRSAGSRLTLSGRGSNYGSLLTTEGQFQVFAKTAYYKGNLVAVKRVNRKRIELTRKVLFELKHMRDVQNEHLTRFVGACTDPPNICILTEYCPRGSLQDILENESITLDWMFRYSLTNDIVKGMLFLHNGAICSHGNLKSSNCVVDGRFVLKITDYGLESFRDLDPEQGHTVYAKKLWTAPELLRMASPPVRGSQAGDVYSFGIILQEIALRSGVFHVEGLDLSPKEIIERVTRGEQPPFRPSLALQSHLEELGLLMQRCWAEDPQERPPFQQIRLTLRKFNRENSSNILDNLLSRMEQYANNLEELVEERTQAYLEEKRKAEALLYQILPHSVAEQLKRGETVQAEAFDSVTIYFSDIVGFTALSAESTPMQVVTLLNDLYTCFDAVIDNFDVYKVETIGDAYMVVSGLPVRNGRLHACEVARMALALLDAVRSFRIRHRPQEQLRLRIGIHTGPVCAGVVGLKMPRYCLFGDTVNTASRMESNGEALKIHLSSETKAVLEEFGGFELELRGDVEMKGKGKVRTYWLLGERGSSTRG
Background: Quantitative high-throughput screening tests each substance at several concentrations.
For the molecule `O=C1NCCOCCCN(C(=O)CC2CCCC2)[C@H]2CCC[C@@H]12`, the Potency entry was “inactive”.
For the molecule `CCC(C)NC(=O)CN1C(=O)NC2(CCC(C(C)(C)C)CC2)C1=O` (stereo not given), the Potency result was “inactive”.
Turning to `COc1cccc(-c2cc(-c3nc(C4CCOC4)no3)[nH]n2)c1` (stereo not given), the Potency entry is “inactive”.
As for `Cc1cccc(CN2CCc3nc(C(=O)Nc4ccc(Cl)cc4)oc3CC2)c1`, the Potency is 8.91 µM (active).
On to `CC(=O)NC1(C)CCN(Cc2cnc(-c3ccc4c(ccn4C)c3)s2)CC1`, for which the Potency result is “inactive”.
On to `Cc1noc(C)c1-c1nccc2c(=O)cc(N3CCOCC3)oc12`, for which the Potency result is “inactive”.
Take `CN(C)Cc1cn2c(=O)n(C)cc(-c3cccc(OCc4ccccc4)c3)c2n1`: the Potency result is “inactive”.
For the molecule `O=C(Cc1cccnc1)N1CCCC(c2nc(CCOCC3CCCC3)no2)C1` (stereo not given), the Potency result was “inactive”.
With `O=C(C1CC1)N1CCCC(c2noc(COc3ccccc3F)n2)C1` (stereo not given), the Potency result is “inactive”.
As to `CCn1ncc(N2CCC(NC(=O)c3ccccc3OC)CC2)cc1=O`, the Potency entry is “inactive”.
Then `COc1ccc(CN2CCN(c3noc(C(C)C)n3)CC2CCO)cc1C` (stereo not given), with “inactive”.
Consider `COCC1CN(Cc2ccc(OC)c(OC)c2Cl)CC12CCNCC2` (stereo not given), for which the Potency entry was “inactive”.
Regarding `COc1ccc(-c2cc(N3CCN(C(=O)c4cc(OC)cc(OC)c4)CC3)n[nH]2)cc1`, the Potency entry was “inactive”.
Regarding `C1CCC(COCCc2noc(C3CNC3)n2)C1`, the Potency is 12.6 µM (active).
As to `O=c1[nH]nc2n1CCCC2`, the Potency entry was “inactive”.
For `CC1(COCC2CC2)COc2ccc(C(=O)NCc3cccnc3)cc2N1` (stereo not given), the Potency result is “inactive”.
On to `CC(C)(C)c1csc(NC(=O)c2ccc3c(c2)OCCN(C2CCC2)C3)n1`, for which the Potency is 31.6 µM (active).
In the case of `COc1ccc2[nH]c3c(c2c1)CCNC31CCN(C(=O)c2cc(C)n(C)n2)CC1`, the Potency result is “inactive”.
For `COc1ccccc1CNC(=O)CN1CCCC(CO)(CC2CC2)C1` (stereo not given), the Potency result is “inactive”.
Regarding `CCOc1ccc(CN2CCC(N3CCCC(C(=O)NC4CC4)C3)CC2)cc1` (stereo not given), the Potency result was “inactive”.
For the molecule `O=C(c1ccc(F)cc1F)N1CCN(c2cc(-c3ccc(Cl)cc3)[nH]n2)CC1`, the Potency was 14.1 µM (active).
For the molecule `CS(=O)(=O)N1C[C@H]2CCN(C(=O)c3cc(F)ccc3Cl)C[C@H]21`, the Potency result is “inactive”.
For the molecule `O=C(c1ccno1)N1C[C@@H]2OCC(=O)N(c3ccccc3)[C@@H]2C1`, the Potency result is “inactive”.
As to `CCCNc1cc(N2CCC(CCC(=O)NCc3ccc(Cl)cc3)CC2)ncn1`, the Potency result is “inactive”.
Regarding `COc1ccc(-c2cc(N3CCCN(C(=O)c4ccc(C)cc4)CC3)n[nH]2)cc1`, the Potency result was “inactive”.
As to `CC(C)(Oc1nn(CC2CCOCC2)c2ccccc12)C(=O)NCc1ccccc1`, the Potency entry is “inactive”.
On to `COc1ccc(C2Cn3nnc(C(=O)N4CCC(C(=O)NCc5ccc(C)cc5)CC4)c3CO2)cc1` (stereo not given), for which the Potency entry was “inactive”.
On to `O=C(C1CC1)N1CCC2(CC1)C(=O)NCN2Cc1ccc(Cl)cc1`, for which the Potency result was “inactive”.
As for `COc1ccc(CN2C(=O)CO[C@H]3CN(Cc4ccc5c(c4)OCO5)C[C@H]32)cc1`, the Potency was 31.6 µM (active).
In the case of `O=C(c1cc(F)ccc1Cl)N1CCN(c2cc(-c3ccc(F)cc3)[nH]n2)CC1`, the Potency was 17.8 µM (active).
Then `COc1ccc(C)cc1NC(=O)Cn1nc2n(c1=O)CCCC2`, with “inactive”; and `Cc1cn2nc(C(=O)NCC(C)c3ccccc3)cc2c(N2CCCC2)n1` (stereo not given), with “inactive”.
Consider `COc1ccc(-c2ncc3c(n2)OCCN(Cc2ccccc2)C3=O)cn1`, for which the Potency entry is “inactive”.
Then `Cc1cccc(C(=O)N2CCC(Oc3ccc(-c4noc(C(C)C)n4)cc3)C2)c1` (stereo not given), with 11.2 µM (active).
In the case of `O=C(CCC[C@H]1NC[C@@H]2C[C@H]1CN(Cc1ccccc1)C2)NCC1CC1`, the Potency result was “inactive”.
Regarding `COc1ccc(-c2noc(CC3CCN(C(=O)Cc4ccccc4)CC3)n2)cc1`, the Potency was 11.2 µM (active).
For `COc1ccc(OCC2(C)COc3ccc(C(=O)Nc4cccnc4)cc3N2)cc1` (stereo not given), the Potency is 25.1 µM (active).
As to `Cc1ccccc1CC(=O)N1CCC[C@H]1c1nc(-c2ccccc2Cl)no1`, the Potency entry is “inactive”.
As to `Cc1ccoc1C(=O)N1CCC(C2CCN(Cc3cccc(F)c3F)CC2)C1` (stereo not given), the Potency result was “inactive”.
Next, `COc1ccc(C(=O)N2CCC3(CC2)OC(=O)N(CC2CC2)C3(C)c2cccnc2)cn1` (stereo not given): “inactive”.
Next, `O=C(c1ccc2c(c1)OCO2)N1CCC2(CC1)CN(c1ccncn1)CC2CO` (stereo not given): “inactive”.
Take `CN(C)c1ccc2ncc(Nc3ccccc3F)n2n1`: the Potency result is “inactive”.
In the case of `Cc1cccc(CN2CCCCCCNC(=O)[C@@H]3CCC[C@@H]32)c1`, the Potency result is “inactive”.
For the molecule `CN(C)C(=O)c1n[nH]c2c1CN(C(=O)c1cccc(C(F)(F)F)c1)CC2`, the Potency result is “inactive”.
`CN(C)c1cc(N2C[C@@H](CN3CCOCC3)C[C@H](CO)C2)ncn1`: the Potency entry was “inactive”.
Consider `CC(C)(O)CCc1ccc(C(=O)NCc2nc(-c3ncccn3)no2)cc1`, for which the Potency entry is “inactive”.
For `O=C1c2cnc(-c3ccc(Cl)cc3)nc2OCCN1Cc1ccccc1`, the Potency was 31.6 µM (active).
As to `CC(C)c1cc(C(=O)N2CCC(n3cc(-c4ccccn4)nn3)CC2)n(C)n1`, the Potency is 10 µM (active).
In the case of `COc1cccc(N2CC3(COCC2=O)CN(c2ccc(C(F)(F)F)cn2)C3)n1`, the Potency result is “inactive”.
As to `O=C(Nc1cccnc1)c1ccc2c(c1)OCCN(c1ccccc1)C2`, the Potency entry was “inactive”.
`Cc1nn2c(c1-c1ccccc1Oc1ccccc1)N(C(=O)C(C)C)CCC2`: the Potency result was “inactive”.
Then `Cc1noc(C)c1-c1cc(-c2cncnc2)cn2cncc12`, with “inactive”; and `O=C(c1ccncc1)N1CCC(Cc2noc(C3CC3)n2)C1` (stereo not given), with “inactive”.
With `CCn1c2c(c(=O)n1-c1ccccc1)CCN(C(=O)COc1ccccc1)C2`, the Potency entry is “inactive”.
On to `COc1ccc(CN2C(=O)COC[C@H]2C(=O)Nc2ccc(C(C)C)cc2)c(OC)c1`, for which the Potency result was “inactive”.
Next, `CC(C)N1Cc2cc(C(=O)Nc3cccc4c3CCCC4)sc2C1`: “inactive”.
On to `Cc1ccc(C(=O)N2CCN(c3cc(-c4ccc(Cl)cc4)[nH]n3)CC2)c(C)c1`, for which the Potency is 6.31 µM (active).
Consider `Cc1cccc(C(=O)N2CC(Oc3cccc(-c4nc(-c5ccccc5)no4)c3)C2)c1`, for which the Potency result is “inactive”.
Turning to `COCc1ccc2c(c1)c(OC(C)(C)C(=O)N1CCN(C)CC1)nn2Cc1cccnc1`, the Potency entry was “inactive”.
For the molecule `O=C1N(Cc2ccc(F)cc2)C[C@H]2CN(Cc3ccncc3F)CCN12`, the Potency entry is “inactive”.
As for `CCN(CC)C(=O)[C@@H]1CCC[C@@H](NC2CCC2)CN(C)C(=O)C1`, the Potency result was “inactive”.
Take `O=C(Nc1ccc(Oc2ccccc2)cc1)O[C@@H]1CO[C@H]2[C@@H]1OC[C@@H]2NS(=O)(=O)c1cccs1`: the Potency was 12.6 µM (active).
Next, `O=C(NC(C(=O)N1CCCCC1)C1CCN(C(=O)c2ccc(Cl)cc2)CC1)c1ccccc1` (stereo not given): “inactive”; `COc1cccc(NC(=O)Cn2c(-c3ccccc3)nc(C)cc2=O)c1`: “inactive”.
Consider `CN1CCN(Cc2ccc(Nc3ncc(-c4cccnc4)c4c3OCC4)cc2)CC1`, for which the Potency entry was “inactive”.
On to `Cc1c(Cl)c(C(=O)N2C[C@@H](CN3CCCN(C)CC3)[C@@H](CO)C2)nn1C`, for which the Potency result was “inactive”.
Consider `COc1ccc(-c2onc(C)c2C(=O)NCCC(c2ccccc2)c2ccccc2)cc1`, for which the Potency entry is “inactive”.
On to `Cc1noc(C)c1-c1cnc2[nH]cc(CC(=O)N3CCOCC3)c2c1`, for which the Potency is 22.4 µM (active).
Then `COc1ccc(Cl)cc1-c1ccc2c(c1)C(=O)N1CCN(C(C)=O)C[C@@H]1C(=O)N2`, with “inactive”; and `CC(=O)N1CCC(N2C[C@H](O)C[C@H]2C(=O)NC2CCCCC2)CC1`, with “inactive”.
Regarding `CN(C(=O)Cc1c[nH]c2ncc(-c3cnn(C)c3)cc12)c1ccccc1`, the Potency result was “inactive”.
On to `CC(C)N1C(=O)OCC12CCN(C(=O)c1ccc(Oc3ccccc3)cc1)C2` (stereo not given), for which the Potency result was “inactive”.
Take `Cc1ccc(OCc2nc(C3CCN(C(=O)c4noc(C)c4CN4CCCCC4)CC3)no2)cc1`: the Potency result was “inactive”.
In the case of `CC(C)CCNC(=O)CCN(CC(C)C)C(=O)c1ccoc1`, the Potency result is “inactive”.
Then `O=c1[nH]c(C2CCN(Cc3ccc(F)cc3)CC2)nn1Cc1ccccc1`, with “inactive”; and `COCCNc1ncccc1-c1noc([C@@H]2CCCN2Cc2ccc3c(c2)OCO3)n1`, with “inactive”; and `O=C(Cc1ccc(Cl)cc1)N1CCc2c(nc3cc[nH]n3c2=O)C1`, with “inactive”.
Regarding `Cc1nc(-c2cn(C3CCCN(C(=O)c4cc(F)ccc4F)C3)nn2)no1` (stereo not given), the Potency entry was “inactive”.
Next, `Cc1cc(CNC(=O)c2ccc(-c3ccccc3Cl)o2)n(C)n1`: 11.2 µM (active); `Cc1cc(NC(=O)c2ccc3c(c2)OCCN(CCC(F)(F)F)C3)ccc1F`: “inactive”.
For the molecule `COc1ccccc1-c1onc(C)c1C(=O)NCc1ccc(Cl)cc1`, the Potency entry is “inactive”.
On to `O=C(Nc1ccc(-c2nnc3n2CCCC3)cc1)c1ccsc1`, for which the Potency result was “inactive”.
For `O=C(COc1ccc(F)cc1)NC1CCN(c2cn[nH]c(=O)c2)CC1`, the Potency result is “inactive”.
With `COc1cccc(-c2noc(CC3CCN(C(=O)c4ccc(F)cc4)CC3)n2)c1`, the Potency is 5.62 µM (active).
With `COc1ccc(CNC(=O)Cc2c[nH]c3ncc(-c4ccccc4)cc23)cc1OC`, the Potency entry was “inactive”.
